Assay outcomes (PubChem)
An excerpt weighted towards active compounds, which were near 2.6% of everything screened.
Cruzain noTriton: blocks cruzain activity in detergent-free assay; purified cruzain, Z-FR-AMC fluorescence, no detergent; Potency, µM, inactives show max response, negative = inhibition, usual class: inhibitors; 200,000 compounds, 2.3% hits; AID 1476;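 also: plate controls were enzyme without inhibitor for no effect and buffer without enzyme for full effect; nearly all actives have a fitted effect of over 40% in size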
Target sequence (P25779 123-467 limits assumed): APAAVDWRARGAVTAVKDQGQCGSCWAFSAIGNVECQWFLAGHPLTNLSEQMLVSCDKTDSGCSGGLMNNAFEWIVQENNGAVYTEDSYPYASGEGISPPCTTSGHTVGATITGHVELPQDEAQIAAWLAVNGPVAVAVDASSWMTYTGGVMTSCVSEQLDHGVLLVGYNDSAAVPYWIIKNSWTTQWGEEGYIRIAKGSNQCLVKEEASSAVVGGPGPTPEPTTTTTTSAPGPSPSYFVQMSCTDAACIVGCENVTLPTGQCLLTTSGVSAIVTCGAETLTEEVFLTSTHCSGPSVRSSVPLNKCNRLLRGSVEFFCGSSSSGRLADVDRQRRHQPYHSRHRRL
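Detergent-free condition (0.00005% Triton X-100) in acetate buffer pH 5.5 with DTT. 1.5 nM enzyme and compound were pre-mixed 15 min, then 2 uM Z-FR-AMC substrate added; reaction progress from fluorescence change between first and third reads (60 s).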
Cruzain inh Det: inhibitors of Trypanosoma cruzi cruzain with detergent; AID 1478; Potency, µM, inactives show max response, negative = inhibition, hits mostly inhibitors; purified cruzain, Z-FR-AMC fluorescence, 0.01% Triton; P25779; 200,000 compounds, 0.43% hits;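 also: plate controls were neutral wells for no effect and buffer without enzyme for full effect; nearly all actives have a fitted effect of over 40% in size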
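Read-out: AMC fluorescence (360 nm excitation, 450 nm emission), four reads over 2 min, first-to-third difference used. Conditions: cruzain 1.5 nM, Z-FR-AMC 2 uM, pH 5.5 acetate, 5 mM DTT, 0.01% Triton X-100.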
Active calls of the source: *; ? = inconclusive; ! = repeats disagree. Calls follow the shape of the dose curve; as a rule, active = well fitted curve in the direction sought with a large enough effect; inconclusive = small, poorly fitted or top-dose-only effect, or another doubt; inactive = no such curve, though single readings can be large; an effect the other way counts as inactive or inconclusive. Potency is read from the fitted curve at half-maximal effect.

SMILES	Cruzain noTriton	Cruzain inh Det
Cc1cc(Nc2cccc(C(F)(F)F)c2)n2nc(C)nc2n1	-4%	-1%
O=[N+]([O-])c1ccccc1C1Nc2cccc3cccc(c23)N1	?	-3%
COC(=O)c1c(NC(=O)Cc2ccccc2)sc(C)c1C	-9%	-8%
C[C@@H](C(=O)Nc1ccc2ccccc2c1)[C@H]1C[C@]1(C)[C@H](NS(=O)(=O)c1ccc2ccccc2c1)c1ccccc1	10µM*	2%
Nc1c(S(=O)(=O)c2ccccc2)c2nc3ccccc3nc2n1/N=C/c1cccc(O)c1	-23%	1%
O=C(O)c1ccc(NC(=O)c2cc3ccccc3o2)cc1	-5%	-6%
Brc1ccc(C2Nc3cccc4cccc(c34)N2)o1	7.9µM*	-12%
CCOC(=O)c1cnc(-n2nc(C)cc2C)nc1NNc1nc(-c2ccccc2)cc(-c2ccccc2)n1	20µM*	-1%
Cc1cc(C(=O)Cn2nc(C(=O)O)c3ccccc3c2=O)c(C)n1-c1ccc(F)cc1	25µM*	-9%
Cc1cc(C(F)(F)F)c(C#N)c(SCC(=O)Nc2nc3cc(Br)ccc3s2)n1	20µM*	-9%
Cc1ccc2nc(-c3ccc(NC(=O)c4ccc(N)cc4)c(S(=O)(=O)O)c3)sc2c1	?	-24%
O=C(COC(=O)c1cccc([N+](=O)[O-])c1)c1ccc(OCc2ccccc2)cc1	25µM*	-3%
Nc1nc(NC(=O)c2cccc(S(=O)(=O)N3CCCCCC3)c2)nc(-c2ccccc2)n1	20µM*	0%
Cc1ccc(CCNC(=O)c2ccc3c(c2)c(C)c(C)n3Cc2ccccc2)cc1	13µM*	2%
O=C(NC1CCS(=O)(=O)C1)c1c(NC(=O)C2COc3ccccc3O2)sc2c1CCCC2 (stereo not given)	-8%	-4%
Cc1nc2c(c(C)c1CCC(=O)NCc1ccccc1)c(=O)n(C)c(=O)n2C	-2%	1%
O=C(Nc1ccc2nc(SCC(=O)N3CCCc4ccccc43)sc2c1)c1cccc(Cl)c1	6.3µM*	-5%
CC1=C(C)CS(=O)N(S(=O)(=O)c2ccccc2)C1 (stereo not given)	-24%	-26%
Cc1ccc(NC(=O)c2nn(C34CC5CC(CC(C5)C3)C4)cc2[N+](=O)[O-])cc1	?	-3%
CCN1CCN(c2ccc(NC(=O)Cc3ccccc3)cc2)CC1	4%	4%
Cc1c2cnn(CC(=O)Nc3cccc(C(F)(F)F)c3)c(=O)c2c(C)n1Cc1ccccc1Cl	?	-4%
CCC(=O)CC(c1ccccc1)c1c(O)c2ccccc2sc1=O (stereo not given)	-10%	-14%
O=C1C=CC2=C3c4cc(O)c(O)cc4C[C@@]3(O)COC2=C1	-10%	-1%
CN1C[C@@H](CO)C=C2c3cccc4[nH]cc(c34)CC21 (stereo not given in full)	40µM*	8%
Oc1cccc(NC(=S)Nc2ccc(SC(F)F)cc2)c1	-2%	-5%
SMILES	Cruzain noTriton	Cruzain inh Det
CCOc1ccc(/C=C/c2nc(C#N)c(NCCCN(C)C)o2)cc1	?	-16%
Cc1cccn2c(=O)c3cc(C(=O)N4CCN(C(=O)c5ccco5)CC4)n(C)c3nc12	-3%	-5%
N#CC1=C(N)n2c(s/c(=C\c3ccco3)c2=O)=C(C#N)C1c1ccco1 (stereo not given)	-25%	-9%
COc1ccc(C(=O)c2oc3ccccc3c2NC(=O)COc2c(C)cc(C)cc2C)cc1	12%	0%
N#Cc1c(NC(=O)Cn2nc(C(F)(F)F)c3c2CCCC3)sc2c1CCC2	7.9µM*	8%
CCCc1nc2ccccc2n1CCOc1ccccc1	0%	-6%
CCc1ccccc1NC(=O)N1CCN(Cc2nc3ccc(C)cc3o2)CC1	8%	0%
CCOC(=O)c1c(S(=O)(=O)NCC(=O)N2CCN(c3cccc(Cl)c3)CC2)c(C)n(C)c1C	?	3%
CCN1CCN(C(=O)c2ccc3c(c2)N(Cc2c(F)cccc2Cl)C(=O)c2ccccc2S3)CC1	-3%	4%
Cc1ccc2c(CC(=O)Nc3ccc(S(=O)(=O)N4CCCCC4C)cc3)coc2c1C (stereo not given)	?	-6%
COc1cccc(-c2nc(N3CCN(c4ccccc4)CC3)c3ccccc3n2)c1O	10µM*	1%
O=c1c2ccccc2nc2n1CCCCC2	-4%	-1%
CCC(C(=O)OC)n1nnc2sc(-c3ccccc3)cc2c1=O (stereo not given)	-7%	-11%
CCNc1nc(NOC)nc(OCC#N)n1	-3%	-1%
CCCOC(=O)c1c(NC(=O)C2c3ccccc3Oc3ccccc32)sc2c1CCCC2	25µM*	-4%
Cc1ccc(Cn2c(CNC(=O)c3ccccc3Br)nc3cccnc32)cc1	-4%	-12%
O=C(CN1C(=O)C2CC=CCC2C1=O)Nc1nnc(SCc2ccc(Cl)cc2)s1 (stereo not given)	-20%	-3%
